Experimental findings from ChEMBL document CHEMBL1961873, “Compounds: GSK PKIS; Assays: Nanosyn kinase panel” (2012) are described below.

Assay [1] has as its target Sphingosine kinase 1 (Homo sapiens) (UniProt Q9NYA1). The conditions noted are these: at 1 µM.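 Also: mean SPHK1 inhibition value reported from the GSK PKIS kinase panel screen.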
The target of assay [2] is T1, Sphingosine kinase 2 (Homo sapiens) (UniProt Q9NRA0).
T1 sequence (whole entry): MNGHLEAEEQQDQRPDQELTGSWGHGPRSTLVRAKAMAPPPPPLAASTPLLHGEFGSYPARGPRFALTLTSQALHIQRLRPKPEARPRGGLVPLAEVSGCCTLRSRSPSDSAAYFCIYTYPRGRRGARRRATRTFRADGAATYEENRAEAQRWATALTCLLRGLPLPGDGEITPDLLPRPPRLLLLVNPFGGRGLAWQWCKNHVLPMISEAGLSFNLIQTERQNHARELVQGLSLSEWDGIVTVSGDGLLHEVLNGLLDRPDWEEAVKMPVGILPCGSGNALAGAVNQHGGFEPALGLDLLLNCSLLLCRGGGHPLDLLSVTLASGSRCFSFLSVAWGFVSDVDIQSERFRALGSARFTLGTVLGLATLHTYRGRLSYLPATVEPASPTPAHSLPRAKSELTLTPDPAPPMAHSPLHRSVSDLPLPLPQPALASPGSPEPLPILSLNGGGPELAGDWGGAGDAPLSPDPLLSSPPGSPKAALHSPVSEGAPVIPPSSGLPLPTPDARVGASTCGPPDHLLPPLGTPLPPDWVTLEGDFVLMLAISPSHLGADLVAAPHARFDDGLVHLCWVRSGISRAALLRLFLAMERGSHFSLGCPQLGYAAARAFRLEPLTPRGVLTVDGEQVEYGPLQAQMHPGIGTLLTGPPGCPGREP
The conditions noted are these: at 0.1 µM.

In assay [3] the target is T1, Sphingosine kinase 2 (Homo sapiens). The conditions noted are these: at 1 µM.
In assay [4] the target is Casein kinase II subunit alpha (Homo sapiens) (UniProt P68400). The conditions noted are these: at 0.1 µM.
Assay [5] has the same target. The conditions noted are these: at 1 µM.
For assay [6], the target named is T2, Inhibitor of nuclear factor kappa-B kinase subunit alpha (Homo sapiens) (UniProt O15111).
T2 sequence (whole entry): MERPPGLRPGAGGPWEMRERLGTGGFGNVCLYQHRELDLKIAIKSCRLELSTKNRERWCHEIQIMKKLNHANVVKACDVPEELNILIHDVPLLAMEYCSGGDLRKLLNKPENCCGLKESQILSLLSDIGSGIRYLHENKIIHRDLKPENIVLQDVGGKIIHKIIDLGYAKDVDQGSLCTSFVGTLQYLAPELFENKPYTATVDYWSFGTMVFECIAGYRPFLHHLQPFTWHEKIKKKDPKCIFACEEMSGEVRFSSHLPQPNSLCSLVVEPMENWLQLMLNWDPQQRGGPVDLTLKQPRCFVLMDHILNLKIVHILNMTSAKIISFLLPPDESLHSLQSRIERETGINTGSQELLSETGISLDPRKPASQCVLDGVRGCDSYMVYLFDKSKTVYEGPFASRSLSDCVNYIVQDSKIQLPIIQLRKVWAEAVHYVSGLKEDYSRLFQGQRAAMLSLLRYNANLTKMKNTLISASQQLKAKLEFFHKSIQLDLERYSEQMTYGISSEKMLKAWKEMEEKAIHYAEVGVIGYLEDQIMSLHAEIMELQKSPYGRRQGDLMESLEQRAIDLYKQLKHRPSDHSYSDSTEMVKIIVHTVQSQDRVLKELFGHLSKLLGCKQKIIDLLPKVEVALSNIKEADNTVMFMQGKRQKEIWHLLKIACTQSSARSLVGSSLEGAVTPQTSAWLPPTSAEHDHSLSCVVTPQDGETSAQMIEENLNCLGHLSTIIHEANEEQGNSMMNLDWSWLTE
The conditions noted are these: at 0.1 µM.

In assay [7] the target is T2, Inhibitor of nuclear factor kappa-B kinase subunit alpha (Homo sapiens). The note with it: at 1 µM.
Assay [8] deals with T3, Inhibitor of nuclear factor kappa-B kinase subunit beta (Homo sapiens) (UniProt O14920).
T3 sequence (whole entry): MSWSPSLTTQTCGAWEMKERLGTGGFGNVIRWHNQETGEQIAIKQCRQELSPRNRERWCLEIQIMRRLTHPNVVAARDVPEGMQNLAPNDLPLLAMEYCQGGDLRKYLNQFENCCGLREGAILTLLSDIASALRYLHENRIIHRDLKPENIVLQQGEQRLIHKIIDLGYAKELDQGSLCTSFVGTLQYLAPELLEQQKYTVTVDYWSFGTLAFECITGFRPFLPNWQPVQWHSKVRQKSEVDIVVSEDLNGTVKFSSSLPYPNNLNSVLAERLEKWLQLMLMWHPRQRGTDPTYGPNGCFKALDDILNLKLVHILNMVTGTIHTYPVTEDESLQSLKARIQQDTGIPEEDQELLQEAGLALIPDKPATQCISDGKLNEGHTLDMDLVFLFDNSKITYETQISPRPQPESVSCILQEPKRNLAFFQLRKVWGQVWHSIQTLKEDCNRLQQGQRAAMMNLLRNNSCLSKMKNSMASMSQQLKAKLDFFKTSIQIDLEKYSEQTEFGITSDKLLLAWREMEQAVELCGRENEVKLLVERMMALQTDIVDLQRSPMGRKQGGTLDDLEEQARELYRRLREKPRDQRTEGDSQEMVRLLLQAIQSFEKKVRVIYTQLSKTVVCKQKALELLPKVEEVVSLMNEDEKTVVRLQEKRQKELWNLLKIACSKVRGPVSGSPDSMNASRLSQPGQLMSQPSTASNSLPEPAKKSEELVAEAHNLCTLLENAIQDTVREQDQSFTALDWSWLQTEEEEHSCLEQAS
The note with it: at 0.1 µM.

Assay [9] has as its target T3, Inhibitor of nuclear factor kappa-B kinase subunit beta (Homo sapiens). The conditions noted are these: at 1 µM.
In assay [10] the target is T4, Inhibitor of nuclear factor kappa-B kinase subunit epsilon (Homo sapiens) (UniProt Q14164).
T4 sequence (whole entry): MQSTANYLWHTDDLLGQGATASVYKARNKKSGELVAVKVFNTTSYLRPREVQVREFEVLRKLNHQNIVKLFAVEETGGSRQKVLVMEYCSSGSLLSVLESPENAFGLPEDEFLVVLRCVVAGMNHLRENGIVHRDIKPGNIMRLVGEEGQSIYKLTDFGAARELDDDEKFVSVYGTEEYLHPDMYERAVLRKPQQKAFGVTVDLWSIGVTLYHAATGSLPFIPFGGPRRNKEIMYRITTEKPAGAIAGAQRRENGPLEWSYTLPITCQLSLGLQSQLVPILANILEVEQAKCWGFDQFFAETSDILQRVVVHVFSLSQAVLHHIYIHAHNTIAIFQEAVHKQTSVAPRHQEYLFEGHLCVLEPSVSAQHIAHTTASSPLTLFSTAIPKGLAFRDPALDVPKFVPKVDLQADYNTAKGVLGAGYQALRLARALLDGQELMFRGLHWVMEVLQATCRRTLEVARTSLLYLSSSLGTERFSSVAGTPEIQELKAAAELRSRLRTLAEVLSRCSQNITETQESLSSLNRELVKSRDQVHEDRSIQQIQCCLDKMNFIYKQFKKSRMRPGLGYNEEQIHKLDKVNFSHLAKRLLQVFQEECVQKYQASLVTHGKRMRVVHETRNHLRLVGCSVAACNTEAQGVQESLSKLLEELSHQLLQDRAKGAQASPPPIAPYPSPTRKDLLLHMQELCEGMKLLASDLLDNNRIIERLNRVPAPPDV
The note with it: at 0.1 µM.

Assay [11] concerns the target T4, Inhibitor of nuclear factor kappa-B kinase subunit epsilon (Homo sapiens). The note with it: at 1 µM.
The target in assay [12] is T5, Serine/threonine-protein kinase Nek1 (Homo sapiens) (UniProt Q96PY6).
T5 sequence (whole entry): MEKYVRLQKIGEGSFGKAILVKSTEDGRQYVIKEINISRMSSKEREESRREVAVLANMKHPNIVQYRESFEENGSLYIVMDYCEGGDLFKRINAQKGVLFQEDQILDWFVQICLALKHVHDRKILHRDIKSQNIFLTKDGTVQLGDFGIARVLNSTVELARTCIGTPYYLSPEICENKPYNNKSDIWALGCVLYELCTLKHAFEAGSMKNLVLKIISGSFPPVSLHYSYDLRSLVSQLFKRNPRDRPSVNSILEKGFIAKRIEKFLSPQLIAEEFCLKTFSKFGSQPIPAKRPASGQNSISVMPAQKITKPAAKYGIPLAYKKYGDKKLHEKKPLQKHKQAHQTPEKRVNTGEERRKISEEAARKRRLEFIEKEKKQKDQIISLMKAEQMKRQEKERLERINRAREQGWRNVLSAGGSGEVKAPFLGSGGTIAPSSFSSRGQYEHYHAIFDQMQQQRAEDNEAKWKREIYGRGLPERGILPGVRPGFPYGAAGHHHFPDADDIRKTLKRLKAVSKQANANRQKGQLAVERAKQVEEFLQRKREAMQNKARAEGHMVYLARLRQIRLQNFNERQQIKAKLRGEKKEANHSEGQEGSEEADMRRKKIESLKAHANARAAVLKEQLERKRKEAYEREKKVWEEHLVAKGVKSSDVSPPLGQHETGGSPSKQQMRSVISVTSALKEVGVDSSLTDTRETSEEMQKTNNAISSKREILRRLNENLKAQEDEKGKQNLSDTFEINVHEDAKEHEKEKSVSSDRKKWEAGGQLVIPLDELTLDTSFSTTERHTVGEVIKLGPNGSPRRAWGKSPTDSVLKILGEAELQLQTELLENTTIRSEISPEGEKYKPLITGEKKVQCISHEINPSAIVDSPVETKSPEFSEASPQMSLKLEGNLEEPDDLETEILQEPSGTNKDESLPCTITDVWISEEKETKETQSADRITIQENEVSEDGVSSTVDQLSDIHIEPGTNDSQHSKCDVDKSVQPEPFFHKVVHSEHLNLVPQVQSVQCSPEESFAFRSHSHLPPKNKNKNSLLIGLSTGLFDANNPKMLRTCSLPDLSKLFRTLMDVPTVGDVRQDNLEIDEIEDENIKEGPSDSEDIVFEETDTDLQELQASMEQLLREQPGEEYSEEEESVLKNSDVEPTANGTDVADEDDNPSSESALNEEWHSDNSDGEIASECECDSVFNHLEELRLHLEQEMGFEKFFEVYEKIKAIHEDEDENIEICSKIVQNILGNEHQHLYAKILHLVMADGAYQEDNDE
The note with it: at 0.1 µM.

The target of assay [13] is T5, Serine/threonine-protein kinase Nek1 (Homo sapiens). The note with it: at 1 µM.
Assay [14] addresses T6, Serine/threonine-protein kinase Nek2 (Homo sapiens) (UniProt P51955).
T6 sequence (whole entry): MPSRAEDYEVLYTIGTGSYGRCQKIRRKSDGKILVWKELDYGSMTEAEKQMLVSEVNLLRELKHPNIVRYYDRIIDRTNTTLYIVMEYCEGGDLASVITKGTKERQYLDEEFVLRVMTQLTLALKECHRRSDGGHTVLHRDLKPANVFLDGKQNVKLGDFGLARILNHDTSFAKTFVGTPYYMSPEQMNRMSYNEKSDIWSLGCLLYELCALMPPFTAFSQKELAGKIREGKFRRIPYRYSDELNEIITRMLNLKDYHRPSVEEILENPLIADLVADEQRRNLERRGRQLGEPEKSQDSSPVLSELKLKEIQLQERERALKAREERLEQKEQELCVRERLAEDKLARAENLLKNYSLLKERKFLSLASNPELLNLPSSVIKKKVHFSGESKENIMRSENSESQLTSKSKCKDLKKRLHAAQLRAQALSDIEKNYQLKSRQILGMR
The conditions noted are these: at 0.1 µM.

In assay [15] the target is T6, Serine/threonine-protein kinase Nek2 (Homo sapiens). The note with it: at 1 µM.
For assay [16], the target named is Serine/threonine-protein kinase Nek6 (Homo sapiens) (UniProt Q9HC98). The conditions noted are these: at 0.1 µM.
For assay [17] the target is unchanged. The note with it: at 1 µM.
In assay [18] the target is Serine/threonine-protein kinase Nek7 (Homo sapiens) (UniProt Q8TDX7). The conditions noted are these: at 0.1 µM.
The target is the same in assay [19]. The conditions noted are these: at 1 µM.
In assay [20] the target is T7, Serine/threonine-protein kinase Nek9 (Homo sapiens) (UniProt Q8TD19).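 Also: reported value is the mean percent inhibition of NEK9.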
T7 sequence (whole entry): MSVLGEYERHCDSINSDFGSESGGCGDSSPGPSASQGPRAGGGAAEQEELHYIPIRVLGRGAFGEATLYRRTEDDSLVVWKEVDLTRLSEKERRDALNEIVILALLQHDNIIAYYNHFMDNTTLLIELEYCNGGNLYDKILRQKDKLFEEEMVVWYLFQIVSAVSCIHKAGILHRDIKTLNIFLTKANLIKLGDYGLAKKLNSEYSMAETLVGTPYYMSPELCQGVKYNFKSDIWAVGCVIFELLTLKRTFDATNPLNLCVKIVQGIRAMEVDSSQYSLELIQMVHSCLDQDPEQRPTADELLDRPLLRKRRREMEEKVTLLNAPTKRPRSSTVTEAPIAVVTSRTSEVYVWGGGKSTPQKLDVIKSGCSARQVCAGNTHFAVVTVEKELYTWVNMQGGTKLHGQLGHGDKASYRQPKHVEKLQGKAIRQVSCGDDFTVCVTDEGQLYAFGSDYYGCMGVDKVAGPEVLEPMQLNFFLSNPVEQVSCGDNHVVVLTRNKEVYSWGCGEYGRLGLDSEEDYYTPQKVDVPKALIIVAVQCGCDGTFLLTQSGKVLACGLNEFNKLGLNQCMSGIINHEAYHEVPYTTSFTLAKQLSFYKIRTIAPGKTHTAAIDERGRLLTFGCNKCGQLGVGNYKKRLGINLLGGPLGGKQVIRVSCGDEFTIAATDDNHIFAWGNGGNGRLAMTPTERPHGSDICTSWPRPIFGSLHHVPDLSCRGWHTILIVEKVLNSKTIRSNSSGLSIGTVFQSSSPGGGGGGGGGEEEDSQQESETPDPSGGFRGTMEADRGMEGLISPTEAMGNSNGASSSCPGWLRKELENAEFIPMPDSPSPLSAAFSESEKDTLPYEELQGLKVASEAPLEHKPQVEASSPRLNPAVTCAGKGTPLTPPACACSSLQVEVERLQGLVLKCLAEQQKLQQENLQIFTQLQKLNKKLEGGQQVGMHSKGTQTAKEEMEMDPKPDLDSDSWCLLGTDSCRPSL
The conditions noted are these: at 0.1 µM.

Chain of Casein kinase II subunit alpha (Homo sapiens) (P68400 whole entry, looked up): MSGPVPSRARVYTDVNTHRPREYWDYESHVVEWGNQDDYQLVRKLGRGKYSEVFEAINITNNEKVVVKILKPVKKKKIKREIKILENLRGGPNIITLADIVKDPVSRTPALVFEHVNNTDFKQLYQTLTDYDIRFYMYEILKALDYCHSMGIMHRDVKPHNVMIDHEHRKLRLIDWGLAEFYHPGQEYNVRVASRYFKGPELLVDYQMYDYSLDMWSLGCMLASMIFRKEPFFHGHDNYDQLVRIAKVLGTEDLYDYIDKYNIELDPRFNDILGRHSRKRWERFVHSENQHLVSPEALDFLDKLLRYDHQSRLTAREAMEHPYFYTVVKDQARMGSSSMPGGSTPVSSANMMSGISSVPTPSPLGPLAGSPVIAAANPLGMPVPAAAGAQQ
Chain of Serine/threonine-protein kinase Nek6 (Homo sapiens) (Q9HC98 whole entry): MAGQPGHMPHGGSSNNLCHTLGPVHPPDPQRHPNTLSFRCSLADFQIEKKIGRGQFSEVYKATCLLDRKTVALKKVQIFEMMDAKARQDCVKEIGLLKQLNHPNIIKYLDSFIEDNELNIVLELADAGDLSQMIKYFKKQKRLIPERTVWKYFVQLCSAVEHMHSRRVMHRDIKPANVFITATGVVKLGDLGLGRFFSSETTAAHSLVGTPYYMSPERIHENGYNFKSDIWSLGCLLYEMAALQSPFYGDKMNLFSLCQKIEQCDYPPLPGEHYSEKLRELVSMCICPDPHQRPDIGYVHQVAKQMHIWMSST
Chain of Serine/threonine-protein kinase Nek7 (Homo sapiens) (Q8TDX7 whole entry, looked up): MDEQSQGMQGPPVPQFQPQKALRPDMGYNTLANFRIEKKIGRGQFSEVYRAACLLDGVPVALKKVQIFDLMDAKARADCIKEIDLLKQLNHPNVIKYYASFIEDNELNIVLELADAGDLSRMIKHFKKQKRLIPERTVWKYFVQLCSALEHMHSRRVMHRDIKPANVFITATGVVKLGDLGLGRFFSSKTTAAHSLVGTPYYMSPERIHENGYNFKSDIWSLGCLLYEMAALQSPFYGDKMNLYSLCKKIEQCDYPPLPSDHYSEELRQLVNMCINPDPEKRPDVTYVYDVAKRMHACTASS
Chain of Sphingosine kinase 1 (Homo sapiens) (Q9NYA1 whole entry): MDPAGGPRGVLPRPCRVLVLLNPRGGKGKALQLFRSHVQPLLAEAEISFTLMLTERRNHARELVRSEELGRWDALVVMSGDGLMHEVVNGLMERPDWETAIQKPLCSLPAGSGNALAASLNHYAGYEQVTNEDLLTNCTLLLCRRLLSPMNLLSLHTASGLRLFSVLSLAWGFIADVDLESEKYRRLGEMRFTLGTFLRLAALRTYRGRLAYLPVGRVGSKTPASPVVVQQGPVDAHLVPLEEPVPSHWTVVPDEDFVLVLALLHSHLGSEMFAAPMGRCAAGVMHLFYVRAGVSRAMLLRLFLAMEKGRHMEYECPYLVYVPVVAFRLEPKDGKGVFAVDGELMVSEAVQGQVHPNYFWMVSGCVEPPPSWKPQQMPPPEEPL

Take `CC(=O)Nc1cccc(C#Cc2cncnc2Nc2ccc(OCc3cccc(F)c3)c(Cl)c2)c1`: the inhibition in assay [1] was -1.15%; in assay [2] it was -0.41%; in assay [3] it was -2.47%; in assay [4] it was -0.51%; in assay [5], -4.66%; in assay [6], 3.13%. The inhibition in assay [7] was -2.41%; in assay [8], 2.6%; in [9], -1.07%; in assay [10], 0.8%; in assay [11], -0.15%; in assay [12], 1.85%. The inhibition is 1.3% in [13]; 1.33% in assay [14]; 2.68% in [15]; 1.9% in assay [16]; 1.16% in assay [17]; 2.97% in assay [18]. The inhibition worked out at 2.6% in assay [19] and 1.96% in assay [20].
